High-throughput results: PubChem BioAssay, Broad Institute
A selection follows.
aSyn 5UTR act = Activators working through SNCA 5'UTR binding (MLPCN). AID 1814. actives 7.1% (n = 300,000). activity score, % (tested at 7.5 µM), hits read low. alpha-synuclein 5'UTR reporter, activators screen; in the data active means activity score below about -60%
* = called active by the depositor.

SMILES	aSyn 5UTR act
Cc1ccc(CSc2nnc(SCC(=O)N/N=C/c3c(C)nn(-c4ccccc4)c3C)s2)cc1	-115*
O=C(Nc1ccccc1)Nc1ccc(Oc2cccnc2)nc1	-105*
CCOc1ccccc1CNC(=O)c1cc2oc3ccccc3c2n1C	51
CCC(C)OC(=O)c1[nH]c2c(c1C)C(=O)CC(c1ccc(N(C)C)cc1)C2 (stereo unspecified)	-92*
COc1cccc(CN(C)C(=O)c2ccc(COc3ccc(Cl)cc3)cc2)c1OC	-101*
COc1cccc(NC(=O)C(=O)NCc2ccncc2)c1	-100*
CC(C)N1CCc2c(sc(NC(=O)c3ccc4ccccc4c3)c2C(N)=O)C1	-97*
Cc1ccc(CC2CC(=O)N(Cc3ccco3)C2=O)cc1 (stereo unspecified)	-129*
O=C1c2ccccc2S(=O)(=O)N1Cc1nc2ccccc2s1	112
CCN1C/C(=C/c2ccc(OC)c(O)c2)C(=O)/C(=C/c2ccc(OC)c(O)c2)C1	116
Cc1ccnc(N2CCN(C(=O)CSc3nc4ccccc4nc3N3CCC(C)CC3)CC2)c1	-80*
COc1ccc(C2OC(=O)CC2C(=O)NCc2ccc(Cl)cc2)cc1OC (stereo unspecified)	-78*
C=CCNC(=O)c1ccc(-c2nc(-c3ccccc3)cs2)cc1	-102*
O=C(COC(=O)c1ccccn1)Nc1nc(-c2ccccc2)cs1	-80*
Cc1ccn2cc(C(=O)Nc3nnc(C)s3)nc2c1	-111*
CC(Cc1cccs1)NC(=O)c1cccs1 (stereo unspecified)	-80*
N#Cc1c(NC(=O)c2ccccc2)sc2c1CCC2	-288*
Cc1nc(-c2ccc(C(=O)Nc3ccc(F)cc3)cc2)cs1	-109*
CCOC(=O)Cc1csc(/N=C/c2c(O)n(-c3ccc(C)c(C)c3)c(=O)c3ccccc23)n1	105
CC(Cc1cccs1)NC(=O)Nc1cccc(Cl)c1 (stereo unspecified)	-62*
COC(=O)Cn1c(=NC(=O)c2ccc([N+](=O)[O-])s2)sc2cc(Br)ccc21	-68*
O=C(Nc1ccc(F)cc1)c1cc2ccccc2o1	-153*
O=C(NCCSc1ccccc1)c1cccnc1	-100*
Fc1ccc(-n2nnc(-c3ccnc4ccccc34)n2)cc1	-154*
O=C(N/N=C/C(Cl)=C\c1ccccc1)c1ccco1	-224*
SMILES	aSyn 5UTR act
Nc1cc(Nc2ccc(Br)cc2)nc(N)n1	-149*
O=C(Nc1ccc(N2CCOCC2)c([N+](=O)[O-])c1)c1ccco1	-73*
O=c1oc(Nc2cccc(Cl)c2)nc2ccccc12	-85*
O=C(NCc1ccco1)c1cc2c(s1)CCCCC2	-218*
CCCOc1ccc(/C(O)=C2/C(=O)C(=O)N(CCCn3ccnc3)C2c2ccco2)cc1 (stereo unspecified)	-68*
Cc1ccc(OCc2nc(-c3ccccn3)no2)cc1	-64*
Cc1ccc(NC(=O)CCc2c(C)nn(-c3ccc(N4CCOCC4)nn3)c2C)cc1F	-86*
O=C(NCc1ccco1)c1ccc2ccccc2c1	-64*
CCN1C(=O)/C(=C\N2CCCCCC2)SC1=S	-112*
CC(C)(C)c1cc(-n2ccnc2)n2ncc(-c3ccc(Cl)cc3)c2n1	-67*
CN(C)c1ccc(CNc2ccc3c(c2)ncn3C(C)(C)C)cc1	-62*
CCCn1nc2cc(C(=O)NCCc3cccs3)ccc2c1OCC	-76*
CCCCN(C)S(=O)(=O)c1ccc(C(=O)Nc2nnc(-c3cccs3)o2)cc1	81
CN(C(=O)c1ccncc1)c1nnc(-c2ccccn2)s1	-66*
Cc1cccc(NC(=S)NNC(=O)c2sccc2C)c1	-134*
O=[N+]([O-])c1ccc2nc(-c3ccc(Cl)cc3)n(OCc3ccccc3)c2c1	-243*
c1ccc(OCCSc2nnnn2-c2ccccc2)cc1	-86*
Cn1c(SCC(=O)NCC2CCCO2)ncc(C(=O)Nc2ccc(Cl)cc2)c1=O (stereo unspecified)	-72*
c1ccc(N/N=C2\CCCc3ccccc32)nc1	-75*
Nc1nc2ccccc2n1/N=C/c1ccc(-c2ccccc2)o1	-191*
Cn1c(CNc2ccc(F)cc2)nc2ccccc21	-123*
CNc1ncc(C(=O)c2ccc(F)cc2)s1	-112*
O=C(Nc1ccccc1)c1ccc(F)cc1F	-108*
COC(=O)c1c(-c2cccs2)csc1NC(=O)c1cccnc1	-87*
COc1cc(NC(=O)c2ccc(Cl)cc2)c(OC)cc1NC(=O)CN1CCCCC1	-68*
SMILES	aSyn 5UTR act
Cc1cccc(CS(=O)(=O)c2ncc(Cl)c(C(=O)NCc3ccccc3)n2)c1	64
CC1CCCCN1C(=O)CSc1nnc(-c2ccccc2F)o1 (stereo unspecified)	-84*
COc1cccc(C(=O)Nc2ccc(NC(=O)c3ccco3)nc2)c1	-162*
CCN(CC)C(=O)c1sc2nc(-c3ccc(OC)cc3)cn2c1C	-150*
O=C(NCc1ccc(F)cc1)Nc1ccccc1	-108*
Cc1ccc(CSc2nc3ccccc3cc2C=O)cc1	93
Cc1ccccc1C(=O)Nc1cccc(-c2ccc(N3CCOCC3)nn2)c1	-65*
O=C(Nc1nccs1)c1ccc2nccnc2c1	-161*
Fc1ccc2c(Cl)c(-c3nnc(-c4cccs4)o3)sc2c1	-178*
COc1ccc2nc(Cl)c(/C=N/Nc3ccccn3)cc2c1	-88*
Cc1nn(-c2nc3ccccc3s2)c(N)c1-c1ccc(Cl)cc1	-203*
CC(C)(C)c1nnc(NC(=S)Nc2ccccc2)s1	-167*
CCOC(=O)Cc1c(C)nc2cc(-c3ccc(Cl)cc3)[nH]n2c1=O	-67*
[O-]/C(=C(\C(=S)Nc1ccc(Cl)cc1)[n+]1ccccc1)c1ccc(OC(F)F)cc1	-79*
O=C(NCc1ccccc1)c1noc2c1CCCCC2	-133*
Brc1ccc(-c2cn3c(n2)SCC3)cc1	-179*
Cc1ccc(C)c(C(=O)CSc2nnnn2C(C)C)c1	-65*
Cc1ccc(Cn2c(O)c(N=NC(=S)Nc3ccccc3F)c3ccccc32)cc1	71
CC1C/C(=C/c2ccncc2)C(=O)/C(=C/c2ccncc2)C1 (stereo unspecified)	-107*
CC(=O)c1ccc(Nc2ccc(-c3ccccc3F)nn2)cc1	-172*
O=C(CCCc1ccccc1)Nc1cccnc1	-82*
Cc1cc(OCCN2CCOCC2)ccc1[N+](=O)[O-]	-80*
Cc1ccc(C(=O)OCC(=O)c2c[nH]c3ccccc23)cc1	-147*
Nc1ccc(C(=O)N/N=C/c2cn(Cc3cccc(F)c3)c3ccccc23)cc1	70
COc1ccc(C(=O)N[C@H](C(=O)Nc2nc3c(s2)CCCC3)C(C)C)cc1	-201*
COc1ccc(/C(C)=N/NC(=O)OC(C)(C)C)cc1[N+](=O)[O-]	-68*
CCOc1ccc(-c2nc3ccccc3c(=O)o2)cc1	-63*
NC(=O)c1ccccc1NC(=O)COc1ccc2c(c1)OCO2	-87*
Cc1ccc(C2/C(=C(\O)c3cnn(-c4ccccc4)c3C)C(=O)C(=O)N2CCN(C)C)o1 (stereo unspecified)	-92*
Nn1c(SCc2ccccc2F)nnc1-c1cccnc1	-177*
